The values below come from PubChem BioAssay (NCI).

This assay is described as follows: NCI Yeast Anticancer Drug Screen. Data for the mgt1 strain (AID 153). Conditions: S. cerevisiae mgt1 mutant growth inhibition, hits give high values. On the procedure:
Growth inhibition of yeast strains with defined genetic alterations is measured as a screen for potential anti-cancer activity. Selected strains with alterations in DNA damage repair or cell cycle control were exposed to compounds and growth inhibition was measured relative to vehicle treated controls. The strain used in this assay is mgt1

Compounds without any hit were thinned out: in the full panel of roughly 79,000, 15% have a hit. Calls of active or inactive are those of the source. Cut-off read from the data, not from the text of the source: active = growth inhibition above about 70%; inactive = the rest.

As for `O=C1C=C(Cl)C(=O)N1c1cccc(Cl)c1`, the growth inhibition (at 1.2 µM) was -3% (inactive); the growth inhibition (at 3.7 µM) is 67% (inactive); the growth inhibition (at 11.0 µM) is 99% (active); the growth inhibition (at 33.0 µM) was 99% (active); the growth inhibition (at 100.0 µM) is 100% (active).

As to `Oc1ccc(SCc2ccc(NCc3ccccc3)cc2)cc1`, the growth inhibition by setting is: (at 1.2 µM) -4% (inactive); (at 3.7 µM) 7% (inactive); (at 11.0 µM) 22% (inactive); (at 33.0 µM) 47% (inactive); (at 100.0 µM) 87% (active).

With `C[CH2][Sn]([CH2]C)([O]C(=O)C(N)Cc1ccccc1)[O]C(=O)C(N)Cc1ccccc1` (stereo not given), the growth inhibition (at 1.2 µM) is 6% (inactive); the growth inhibition (at 3.7 µM) is -2% (inactive); the growth inhibition (at 11.0 µM) is 1% (inactive); the growth inhibition (at 33.0 µM) was 23% (inactive); the growth inhibition (at 100.0 µM) is 56% (inactive).

Consider `O=c1ssc(=Nc2ccccc2)n1-c1ccccc1`, for which the growth inhibition runs as follows: (at 1.2 µM) 0% (inactive); (at 3.7 µM) 2% (inactive); (at 11.0 µM) 0% (inactive); (at 33.0 µM) 12% (inactive); (at 100.0 µM) 39% (inactive).

For the molecule `O=C1OC(OC/C(Br)=C(\Br)COC2OC(=O)C(Cl)=C2Cl)C(Cl)=C1Cl` (stereo not given), the growth inhibition (at 1.2 µM) was -5% (inactive); the growth inhibition (at 3.7 µM) is -1% (inactive); the growth inhibition (at 11.0 µM) is 2% (inactive); the growth inhibition (at 33.0 µM) was 3% (inactive); the growth inhibition (at 100.0 µM) is 9% (inactive).

Regarding `Cc1c2cc[n+](Cc3ccc(I)cc3)cc2c(C)c2c1[nH]c1ccccc12`, the growth inhibition is 9% (inactive) (at 1.2 µM); -1% (inactive) (at 3.7 µM); 90% (active) (at 11.0 µM); 97% (active) (at 33.0 µM); 96% (active) (at 100.0 µM).

Regarding `CCCCNC1CCC2(SCCS2)c2[nH]c3ccccc3c21` (stereo not given), the growth inhibition runs as follows: (at 1.2 µM) 2% (inactive); (at 3.7 µM) -2% (inactive); (at 11.0 µM) 7% (inactive); (at 33.0 µM) -5% (inactive); (at 100.0 µM) 7% (inactive).

As to `O=C1c2cccnc2C(=O)C2C3C=CC(C3)C12` (stereo not given), the growth inhibition runs as follows: (at 1.2 µM) 12% (inactive); (at 3.7 µM) 32% (inactive); (at 11.0 µM) 65% (inactive); (at 33.0 µM) 94% (active); (at 100.0 µM) 98% (active).
